According to PubChem BioAssay AID1963321 (National Center for Advancing Translational Sciences (NCATS), 2024):
Inconclusive results are not listed. The call rests on the fitted dose curve.

target: cAMP-dependent protein kinase catalytic subunit alpha (Homo sapiens) (UniProt P17612); assay: Protein Kinase A (PKA-HiBiT) enzymatic inhibition screen - Functional assay; details: luminescence; series mostly up to 57.5 µM; activity change, negative = inhibition: at the top concentration
From the text: National Center for Advancing Translational Sciences (NCATS),
National Institute of Health (NIH), Maryland
Discovery and optimization of novel protein-binding ligands underlies many of the methods and applications of biology, drug discovery, clinical diagnostics, and environmental toxicology. Assays for detecting the interaction of, for example, a molecule with a macromolecular target also referred to here as the target of interest (TOI) is dependent on a compatible output technology. Depending on the nature and knowledge surrounding the TOI, whether a receptor, enzyme, regulatory subunit or scaffold, or a sequence-defined nucleic acid folded into a complex tertiary structure, assay strategies can vary widely.
Here we exploit ligand-biased changes in the structural dynamics of the target protein to control reporter alpha complementation allowing a non-competitive, non-functional, non-separation measure of ligand-target interaction.
Using a chemical library of >1,200 compounds enriched for scaffolds known to be associated with the inhibition of firefly luciferase (FLuc) activity (PubChem AIDs 2309) we first illustrate and compare the Structural Dynamics Response (SDR) assay vs. the standard functional FLuc enzyme assay (2). Secondly, we show the specificity and sensitivity of the SDR for the Abelson tyrosine kinase (ABL1) compared to the serine/threonine protein kinase A, using an enriched chemical library of 128 compounds selected, in part, for activity annotated with ABL1 kinase activity using the Pharos database (3).
(1) A. S. Dixon et al., NanoLuc Complementation Reporter Optimized for Accurate Measurement of Protein Interactions in Cells. ACS Chem Biol 11, 400-408 (2016).
Chemistry & Biology, 19, 1060 - 1072 (2012).
(3) K. J. Kelleher et al., Pharos 2023: an integrated resource for the understudied human proteome. Nucleic Acids Res 51, D1405-D1416 (2023).
PROTOCOL TABLE (as described by Inglese J, Shamu CE and Guy RK. 2007)
SEQUENCE No. (e.g., 1, 2, 3, etc.); […] (e.g., C. elegans, Compounds, Incubation, Read, etc.); VALUE and DESCRIPTION.
1. Reagent. Dispense 4 uL PKA-N-HiBiT enzyme per well at a final enzyme concentration of 10 nM in buffer with 87.5 uM ATP (functional assay) into columns 2-48 of four replicate Greiner 1536-well white,solid bottom high base, medium plates per assay. Dispense respective buffer without enzyme at 4 uL/well in column 1 of assay plates using BioRaptr 2.
2. Compounds. Library compounds added at 23 nL/well by pin transfer. DMSO neutral control and H-89 positive control added at 25 nL/well, transfer by Mosquito dispenser.
3. Incubation. Incubate enzyme and compounds at room temperature for 30 min, protect from light.
4. Reagent. (Functional assay) Transfer 25 nL of kemptide peptide substrate to each well of four replicate kinase assay plates with Mosquito dispenser.
5. Incubation. (Functional assay) Kinase Enzyme incubated with peptide substrate for 3 h at room temperature, protected from light.
6. Reagent. (Functional assay) Add 4 uL/well of Kinase-Glo Plus reagent (Promega) to kinase activity assay plates.
7. Detector. (Functional assay) Luminescence measured using CCD-based camera (ViewLux) with settings as follows: Exposure, 1 sec; Gain, High; Speed, Slow; Binning, 2X.
Inglese J, Shamu CE and Guy RK, Reporting data from high throughput screening of small molecule libraries, Nature Chemical Biology, 2007, 3(8): 438-441. doi.org/10.1038/nchembio0807-438.

Activity change, negative = inhibition, inactive:
N#Cc1ccc2ncnc(NCCc3ccccc3)c2c1 8.93%
C[C@@H]1CN(CC(=O)Nc2ccc3c(c2)Cc2cccc(-c4cc(=O)cc(N5CCOCC5)o4)c2S3)C[C@H](C)O1 8.87%
COc1cc2ncnc(Oc3cccc(NC(=O)Nc4cc(C(C)(C)C(F)(F)F)on4)c3)c2cc1OC 8.13%
CN1CCN(c2ccc(Nc3ncc4cc(C#N)c(=O)n(C5CCCC5)c4n3)cc2)CC1 8.73%
O=c1c(O)c(-c2ccc(O)c(O)c2)oc2cc(O)cc(O)c12 9.03%
Nc1nc(Nc2ccc(S(N)(=O)=O)cc2)n(C(=S)Nc2c(F)cccc2F)n1 -1.69%
Cc1ncc(NC(=O)c2ccc(CN3CCN(C)CC3)c(C(F)(F)F)c2)cc1Nc1nccc(-c2cccnc2)n1 8.99%
CC[C@@](C)(Nc1ccnc(-c2c[nH]c3ncccc23)n1)C(=O)NCC(F)(F)F -2.08%
Cc1cn(-c2cccc(NC(=O)c3ccc(C)c(Nc4nccc(-c5cccnc5)n4)c3)c2)cn1 9.04%
CC(C)n1nc(-c2cc3cc(O)ccc3[nH]2)c2c(N)ncnc21 1.41%
Cc1nc(NC(=O)N2CCC[C@H]2C(N)=O)sc1-c1ccnc(C(C)(C)C(F)(F)F)c1 7.59%
CC(C)CCN1c2nc(Nc3cc(F)c(O)c(F)c3)ncc2N(C)C(=O)C1C (stereo not given) 8.52%
NC(=O)c1cccc(-c2cc(Nc3ccc(OC(F)(F)F)cc3)ncn2)c1 7.55%
CNC(=O)c1ccccc1Nc1nc(Nc2ccc(N3CCOCC3)cc2OC)ncc1Cl 8.92%
CC(C)(NS(=O)(=O)c1ccc2c(Cl)cnc(N=C(N)N)c2c1)C(=O)O 9.1%
Nc1ncnc2c1c(-c1cnc3[nH]ccc3c1)nn2C1CCCC1 5.45%
Cc1cc(C)c(/C=C2\C(=O)Nc3ccccc32)[nH]1 8.87%
COc1cc2ncnc(-n3nc(-c4ccccn4)nc3N)c2cc1OC 8.51% [at 28.8 µM]
COc1ccc(-n2c(C)c([N+](=O)[O-])c3ccc(O)cc32)cc1 8.85%
Cc1cc(Nc2cc(N3CCN(C)CC3)nc(Sc3ccc(NC(=O)C4CC4)cc3)n2)n[nH]1 8.75%
COc1ccccc1-c1c[nH]c2ncc(-c3cncc(C(=O)N(C)C)c3)cc12 8.63%
COc1cc(N2CCC(O)CC2)ccc1Nc1nc(Nc2ccccc2S(=O)(=O)C(C)C)c2[nH]cnc2n1 8.78%
C=CC(=O)N1CCC(Oc2cc3c(Nc4ccc(Cl)c(Cl)c4F)ncnc3cc2OC)CC1 8.38%
Cc1nc2ccc(-n3ncc(C(=O)c4cc5ccccc5[nH]4)c3N)cc2[nH]1 6.67%
Cc1cn(-c2cc(F)cc(NC(=O)c3ccc(C)c(Nc4nccc(-c5cccnc5)n4)c3)c2)cn1 8.94%
CCN(CC)CCOc1ccc(Nc2ncc3cc(-c4c(Cl)cccc4Cl)c(=O)n(C)c3n2)cc1 2.72%
Cn1cc(-c2cc3c(N4CCN(c5ncc([C@@](C)(N)c6ccc(F)cc6)cn5)CC4)ncnn3c2)cn1 8.24%
CCN1C(=O)CNc2ncc(-c3ccc(-c4ncn[nH]4)nc3C)nc21 6.55%
Cc1cccc(/C=N/Nc2cc(N3CCOCC3)nc(OCCc3ccccn3)n2)c1 8.7% [at 46 µM]
CCN1CCN(Cc2ccc(NC(=O)c3ccc(C)c(NC(=O)c4cncc(-c5cccs5)c4)c3)cc2C(F)(F)F)CC1 7.5%
C#Cc1cccc(Nc2ncnc3cc4c(cc23)OCCOCCOCCO4)c1 8.9%
Cc1cc(Nc2ncc3cc(-c4c(Cl)cccc4Cl)c(=O)n(C)c3n2)ccc1F 9.03%
Cc1cc(O)c2c(c1)C(=O)c1cc(O)cc(O)c1C2=O 8.59%
Cn1sc(=O)n(Cc2ccccc2)c1=O 8.82%
C[C@@H]1CCNC(=O)c2cc3ccc(C(=O)Nc4nc5ccccc5n4CCCN(C)C)cc3n21 7.14%
N#Cc1cccc(-c2c[nH]c3ncnc(N4CCOCC4)c23)c1 8.15%
Cc1[nH]c2ccccc2c1C1=C(NCCc2ccc(F)cc2)C(=O)N(C)C1=O 9.02%
CCNC(=O)Nc1ccc(-c2nc3c(c(N4CCOC[C@@H]4C)n2)CCN(c2ncccn2)C3)cc1 9.16%
C=CC(=O)N1CCC[C@@H](n2nc(-c3cccc(C(=O)Nc4ccc(C(C)C)c(C)c4)c3)c3c(N)ncnc32)C1 9.01%
c1ccc2c(-c3cnn4cc(-c5ccc(N6CCNCC6)cc5)cnc34)ccnc2c1 8.42% [at 6.37 µM]
